Laboratory results reported in PubChem BioAssay (NCATS).
Records with an inconclusive call do not appear. The source made the active and inactive calls. Calls come from the whole dose curve; as a rule, active = well fitted curve in the direction sought with a large enough effect; inconclusive = small, poorly fitted or top-dose-only effect, or another doubt; inactive = no such curve, though single readings can be large; an effect the other way counts as inactive or inconclusive.

Assays:
[1] = target: Metallo-beta-lactamase type 2 (Klebsiella pneumoniae) (UniProt C7C422); experiment: qHTS to identify inhibitors of the New Delhi Metallo-beta-lactamase (NDM): assay validation screen against the NCATS LOPAC Collection (AID 1794843);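 note: nitrocefin turnover by NDM-1 measured as 485 nm absorbance at plateau; series mostly up to about 38 µM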
Chain of Metallo-beta-lactamase type 2 (Klebsiella pneumoniae) (C7C422 whole entry, looked up): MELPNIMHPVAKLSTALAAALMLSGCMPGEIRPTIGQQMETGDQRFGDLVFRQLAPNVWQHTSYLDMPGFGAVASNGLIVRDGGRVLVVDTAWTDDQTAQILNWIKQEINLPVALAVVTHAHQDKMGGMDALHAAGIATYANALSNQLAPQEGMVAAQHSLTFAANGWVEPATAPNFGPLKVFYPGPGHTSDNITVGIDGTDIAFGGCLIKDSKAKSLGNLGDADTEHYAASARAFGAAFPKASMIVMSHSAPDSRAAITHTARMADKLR
Summary of the method: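 Nitrocefin hydrolysis (50 uM substrate stock) by NDM-1, 2 nM final, was followed by 485 nm absorbance after compound preincubation; buffer was 50 mM HEPES pH 7.0, 1 uM ZnSO4, 0.01% Tween20.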

[2] = target: Glutathione peroxidase 1 (Homo sapiens) (UniProt P07203); experiment: Primary qHTS Assay for Inhibitors of Recombinant Selenoprotein Glutathione Peroxidase 1 (GPX1) (AID 1845191); note: nearly all actives have a fitted effect of over 65% in size
Chain of Glutathione peroxidase 1 (Homo sapiens) (P07203 whole entry, looked up): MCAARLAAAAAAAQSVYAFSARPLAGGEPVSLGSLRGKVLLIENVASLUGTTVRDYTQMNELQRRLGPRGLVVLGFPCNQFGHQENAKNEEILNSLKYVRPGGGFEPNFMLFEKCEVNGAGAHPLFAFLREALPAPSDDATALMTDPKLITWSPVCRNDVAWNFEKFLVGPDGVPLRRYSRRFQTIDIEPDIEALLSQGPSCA
Summary of the method: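 GR-coupled assay: compounds preincubated 30 min at room temperature with GPX1, then reaction started with CHP; final 10 nM GPX1, 1 mM GSH, 0.5 mM CHP, 0.5 mM NADPH, 100 nM GR, 0.01% BSA, pH 7.5 Tris buffer. NADPH fluorescence (340/450 nm) read at 0 and 15 min.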

[3] = target: Phospholipid hydroperoxide glutathione peroxidase GPX4 (Homo sapiens) (UniProt P36969); experiment: Primary qHTS Assay for Inhibitors of Recombinant Selenoprotein Glutathione Peroxidase 4 (GPX4) (AID 1845192); note: nearly all actives have a fitted effect of over 65% in size
Chain of Phospholipid hydroperoxide glutathione peroxidase GPX4 (Homo sapiens) (P36969 whole entry, looked up): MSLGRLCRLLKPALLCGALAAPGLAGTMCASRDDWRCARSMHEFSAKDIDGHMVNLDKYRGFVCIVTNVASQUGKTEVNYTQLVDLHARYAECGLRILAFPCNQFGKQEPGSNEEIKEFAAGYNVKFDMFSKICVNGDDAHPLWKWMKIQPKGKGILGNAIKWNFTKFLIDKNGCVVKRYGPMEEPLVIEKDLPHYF
Summary of the method: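 GR-coupled assay: recombinant GPX4 preincubated 30 min with compound at room temperature; final 200 nM GPX4, 1 mM GSH, 0.5 mM cumene hydroperoxide, 0.5 mM NADPH, 100 nM GR, 0.01% BSA, pH 7.5 Tris. NADPH fluorescence (340/450 nm) read at 0 and 15 min.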

Measured: Potency

CN(C)c1ccc(/C=C2\C(=O)Nc3ccccc32)cc1
inactive: all assays above

NC(=O)C(=O)O
inactive: all assays above

CC1(C)CCC=[N+]1[O-]
inactive: all assays above

Nc1ccn([C@@H]2O[C@H](CO)[C@@H](O)[C@@H]2O)c(=O)n1
inactive: all assays above

CCOC(=O)C1=C(C)NC(C)=C(C(=O)OCC)C1c1c(F)c(F)c(F)c(F)c1F
inactive: all assays above

CN1CCc2cc(NC(=O)Nc3cccnc3)ccc21
inactive: all assays above

CCN(CC)c1ncnc2c1ncn2[C@@H]1O[C@H](COP(=O)(O)OP(=O)(O)C(Br)(Br)P(=O)(O)O)[C@@H](O)[C@H]1O
inactive: all assays above

O=C(/C=C/c1ccc(O)cc1)c1ccc(O)cc1O
inactive: all assays above

Oc1ccccc1O
inactive: all assays above

CO[C@H]1O[C@@H]2O[C@]3(C)CC[C@@H]4[C@@H](C)CC[C@H]([C@H]1C)[C@]24OO3
inactive: all assays above

CC[C@H]1OC(=O)[C@H](C)[C@@H](O[C@H]2C[C@@](C)(OC)[C@@H](O)[C@H](C)O2)[C@H](C)[C@@H](O[C@@H]2O[C@H](C)C[C@H](NC)[C@H]2O)[C@](C)(O)C[C@@H](C)CN(C)[C@H](C)[C@@H](O)[C@]1(C)O
inactive: all assays above

COc1ccccc1CN[C@@H]1CCCN[C@@H]1c1ccccc1
inactive: all assays above

Fc1cccc(/C=N/N=C/c2cccc(F)c2)c1
inactive: all assays above

O=P(O)(O)C(Cl)(Cl)P(=O)(O)O
inactive: all assays above

CN(C)CCC(c1ccc(Cl)cc1)c1ccccn1 (stereo not given)
inactive: all assays above

NO
inactive: all assays above

CN1CCc2cccc3c2C1Cc1ccc(O)c(O)c1-3 (stereo not given)
inactive: all assays above

NC(CCCP(=O)(O)O)C(=O)O (stereo not given)
inactive: all assays above

COc1cc(OC)c(/C=C2/C(=O)Nc3ccccc32)c(OC)c1
inactive: all assays above

COC(=O)c1c(C)[nH]c(C)c1C(=O)c1ccccc1Cc1ccccc1
inactive: all assays above

CC(=O)/C=C1\C(=O)N(C)c2ccccc21
inactive: all assays above

COc1cc(OC)cc(-c2cc3cnc(N)nc3nc2NC(=O)NC(C)(C)C)c1
inactive: all assays above

COc1ccc(/C=C/c2nc(NCCCN(C)C)c3ccccc3n2)cc1
inactive: all assays above

C[N+](C)(C)CCOP(=O)(O)OP(=O)([O-])OC[C@H]1O[C@@H](n2ccc(N)nc2=O)[C@H](O)[C@@H]1O
inactive: all assays above

N#C/C(=C\c1ccc(-c2cc(Cl)ccc2Cl)o1)C(=O)Nc1cccc2ncccc12
inactive: all assays above

OC[C@H]1O[C@@H](n2cnc3c(NC4CCCC4)ncnc32)[C@H](O)[C@@H]1O
inactive: all assays above

COc1ccc(C(=O)/C(Cc2cc(OC)c(OC)c(OC)c2)=C(\C(=O)O)c2ccc3c(c2)OCO3)cc1
inactive: all assays above

OC[C@H]1O[C@@H](n2cnc3c(NC4CCCCC4)ncnc32)[C@H](O)[C@@H]1O
inactive: all assays above

C#C[C@]1(O)CC[C@H]2[C@@H]3CCC4=Cc5oncc5CC4(C)[C@H]3CCC21C (stereo not given in full)
inactive: all assays above

CCCCCCCC/C=C\CCCCCCCC(=O)NCCO
inactive: all assays above

COC1=C(OC)C(=O)c2ccccc2C1=O
inactive: all assays above

Brc1c(Br)c(Br)c2n[nH]nc2c1Br
inactive: all assays above

CC[C@@H](C)[C@H]1O[C@]2(CC[C@H]1C)C[C@@H]1C[C@@H](CC=C(C)[C@@H](O[C@H]3C[C@H](OC)[C@@H](O[C@H]4C[C@H](OC)[C@@H](O)[C@H](C)O4)[C@H](C)O3)[C@@H](C)C=CC=C3CO[C@@H]4[C@H](O)C(C)=C[C@@H](C(=O)O1)[C@]34O)O2
inactive: all assays above

Oc1ccc(C2CNCc3sccc32)cc1O (stereo not given)
inactive: all assays above

CNCC[C@H](Oc1ccc(C(F)(F)F)cc1)c1ccccc1
inactive: all assays above

Cc1cc(NC(=O)Nc2ccc3c(ccn3C)c2)sn1
inactive: all assays above

COc1ccccc1CNCCCCCCNCCCCCCCCNCCCCCCNCc1ccccc1OC
inactive: all assays above

Nc1nc2ccc(Cl)cc2n2c(-c3ccccc3)nnc12
inactive: all assays above

CC(C)c1cccc(C(C)C)c1N1C(=O)c2ccc(O)cc2C1=O
inactive: all assays above

Nc1ncnc2c1ncn2[C@@H]1O[C@H](COP(=O)(O)OP(=O)(O)OP(=O)(O)OP(=O)(O)OC[C@@H]2O[C@H](n3cnc4c(N)ncnc43)[C@@H](O)[C@H]2O)[C@@H](O)[C@H]1O
inactive: all assays above
